Most compounds without a hit are left out; they make up all but 3.5% or so of the library.
TEAD-YAP inh – TEAD-YAP interaction inhibition, primary screen, TEAD-YAP interaction inhibitor project, luminescence, HEK-TIYL cells; TEAD-Gal4/YAP UAS-luciferase luminescence; AID 1259422, 2018; inhibition, % at 9.12 µM; 640,000 compounds, 1.4% hits; in the data active = inhibition above about 32%;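 also: 0% = median of test compound wells and 100% = reference inhibitor wells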
GPR151 activ – activators of human GPR151, primary screen, cell-based, PathHunter beta-arrestin, luminescence | AID 1508602, 2020 | 650,000 compounds, 1% hits | PathHunter beta-arrestin GPR151 cells | activation, % at 11.2 µM | G-protein coupled receptor 151 (Homo sapiens), Q8TDV0; in the data active = activation above about 4.9%;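 also: 0% = median of compound wells and 100% = cells with positive control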
FBW7 activator – FBW7 E3 ligase activators, primary screen, biochemical, AlphaScreen, human. F-box/WD repeat-containing protein 7 (Homo sapiens), Q969H0. AlphaScreen FBW7–phospho-cyclin E peptide binding, activator screen. normalized activity (activation), % at 26.1 µM. 650,000 compounds, 0.13% hits. AID 1259310, 2017; in the data active = normalized activity above about 1.9%;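 also: purified mutant Fbw7 with reduced substrate affinity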
MITF primary – MITF inhibitors, primary screen, biochemical, AlphaScreen, human | inhibition, % at 2.6 µM | 650,000 compounds, 0.91% hits | Microphthalmia-associated transcription factor (Homo sapiens), O75030 | AlphaScreen MITF homodimerization, bead proximity signal | AID 1259374, 2018; in the data active = inhibition above about 50%;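 also: 0% = vehicle wells with protein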
Target sequence (O75030 whole entry, looked up): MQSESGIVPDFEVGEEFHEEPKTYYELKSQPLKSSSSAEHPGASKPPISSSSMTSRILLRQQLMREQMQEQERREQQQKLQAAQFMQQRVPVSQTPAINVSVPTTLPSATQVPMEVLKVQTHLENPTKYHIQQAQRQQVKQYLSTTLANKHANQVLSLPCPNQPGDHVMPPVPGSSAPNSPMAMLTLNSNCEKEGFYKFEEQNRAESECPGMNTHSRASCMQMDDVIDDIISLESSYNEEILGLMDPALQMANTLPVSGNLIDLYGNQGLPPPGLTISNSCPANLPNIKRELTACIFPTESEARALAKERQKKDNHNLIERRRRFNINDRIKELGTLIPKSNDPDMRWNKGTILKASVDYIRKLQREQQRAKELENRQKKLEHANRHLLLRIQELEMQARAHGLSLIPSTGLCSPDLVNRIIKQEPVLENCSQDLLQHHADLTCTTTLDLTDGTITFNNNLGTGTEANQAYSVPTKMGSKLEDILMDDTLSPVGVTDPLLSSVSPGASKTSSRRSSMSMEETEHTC
An asterisk follows results filed as active.

SMILES | TEAD-YAP inh | GPR151 activ | FBW7 activator | MITF primary
CCOC(=O)N1CCC(NS(=O)(=O)c2ccc3[nH]c4c(c3c2)CCCC4)CC1 | 57* | -1 | 0 | 9
COc1ccc(C(=O)NC(=S)Nc2cccc(S(=O)(=O)N3CCOCC3)c2)cc1 | 44* | -2 | 1 | 6
O=C(CCc1ccccc1)Nc1ccccc1Cl | -11 | 0 | 0 | 3
CCOC(=O)C1=C(C)N=c2s/c(=C/c3ccc(-c4ccc(C(=O)OCC)cc4)o3)c(=O)n2C1c1ccc(N(C)C)cc1 (configuration not stated) | -23 | 0 | 0 | 3
COc1cccc(N2CC(NC(=O)N3CCN(c4ccc(C(C)=O)cc4)CC3)CC2=O)c1 (configuration not stated) | -7 | 3 | 0 | 11
CCOC(=O)C1=C(NC(=O)c2cc3cccc(OC)c3oc2=O)Nc2ccccc2N=C1 | -4 | 3 | 0 | -8
O=C(CN1CCCc2ccccc21)N/N=C/c1ccccc1 | -3 | 1 | 0 | -5
CCOC(=O)CCCCC(=O)c1[nH]c(=O)[nH]c1Cn1ccnc1 | -14 | 1 | 0 | 36
FC(F)(F)c1cccc(CNc2nc(NCc3cccnc3)nc3c2ncn3-c2ccccc2)c1 | 48* | 0 | 0 | -8
CC(C)N(CCNC(=O)c1cccc(Oc2ccccc2)n1)C(C)C | 13 | -1 | 3.1* | -2
O=C(c1ccccc1)N1CCN(Cc2cccc(Oc3ccccc3)c2)CC1 | -5 | 0 | 0 | 49
COc1cccc(NC(=O)c2ccc(NCc3ccccc3Cl)c([N+](=O)[O-])c2)c1 | 52* | 0 | 0 | 13
CCCSCCCn1cnc2c([nH]c3ccccc32)c1=O | 10 | -2 | 1 | 5
O=C(Nc1ccc(Oc2cccnc2)cc1)C1CCN(Cc2cc(Cl)ccc2O)CC1 | 44* | -1 | 0 | 17
CCOc1ccc(C2=CC(c3cc(OC)c(OC)c(OC)c3)n3nnnc3N2)cc1 (configuration not stated) | 44* | 2 | 0 | 5
O=C1NC(=O)N(c2ccc(F)cc2)C(=O)/C1=C/c1ccco1 | -1 | 1 | 0 | 73*
COc1cc(OC)cc(C(=O)Nc2ccc(S(=O)(=O)Nc3nccc(C)n3)cc2)c1 | -13 | 1 | 2.0* | 14
COc1cc(SC)ccc1C(=O)N1CCN(c2cccc(Cl)c2)CC1 | 51* | 1 | 0 | 11
COc1cc(C2CC(=O)c3c([nH]c(C(=O)OCCOC(C)C)c3C)C2)cc(OC)c1OC (configuration not stated) | 66* | 2 | 0 | 4
O=C1CCC(CCC(=O)N2CCCC(OCc3ccccc3)C2)(Cc2ccco2)N1 (configuration not stated) | -4 | 0 | 0 | -16
Cc1cc(C)c(S(=O)(=O)NNc2ccc([N+](=O)[O-])cc2[N+](=O)[O-])c(C)c1 | 1 | 0 | 0 | 6
CCCCCNC(=O)CSc1ccc(C(=O)Nc2ccccc2OC)cc1[N+](=O)[O-] | 5 | -1 | 0 | 14
COc1ccc2ccccc2c1/C=C/[N+](=O)[O-] | 49* | 0 | 0 | 22
O=C(COc1ccc(Cl)cc1Cl)Nc1ccc(NC(=O)c2ccco2)c(Cl)c1 | -17 | 0 | 0 | -2
Cc1nc2c(-c3ccc(Cl)cc3)cnn2c(N)c1-c1ccccc1 | 89* | -2 | 0 | 14
SMILES | TEAD-YAP inh | GPR151 activ | FBW7 activator | MITF primary
C=CCn1c(SCC(=O)OCC)nc2sc3c(c2c1=O)CCC(C(C)(C)C)C3 (configuration not stated) | 38* | 0 | 0 | 2
O=C(CSc1nnc(-c2cccs2)o1)c1ccc(F)c(F)c1 | 14 | 2 | 0 | 0
O=[N+]([O-])c1ccc(Sc2nnnn2-c2ccccc2)c2ccncc12 | 50* | -1 | 0 | 4
CC(=O)N(C1=C(N2CCOCC2)C(=O)c2ccccc2C1=O)c1cc(C)cc(C)c1 | 39* | 1 | 0 | 36
CCCN1C(=O)/C(=C2/C(=O)N(C)c3ccccc32)SC1=S | 6 | 0 | 0 | 3
O=C(CCc1nnc(CCCc2ccccc2)o1)NCc1n[nH]c2c1CCC2 | -8 | 0 | 0 | 12
Fc1cc(-c2cn[nH]c2)cc(-c2ccnc(Nc3ccc(-n4cnc(C(F)(F)F)n4)cc3)n2)c1 | -5 | 0 | 0 | 18
CCN(CC)CCN1CCN(c2ccnc3c(-c4cnc(OC)nc4OC)cnn23)CC1 | -34 | 1 | 0 | 6
COCCOC(=O)C1=C(C)NC(SCC(=O)Nc2ccc(C)cc2)=C(C#N)C1c1ccccc1Cl (configuration not stated) | 5 | -1 | 0 | 8
Cc1cc2nn(-c3ccccc3)nc2cc1NC(=O)C(C)C | 19 | -1 | 0 | 19
O=C1CN(C(=O)COC(=O)c2ccc([N+](=O)[O-])o2)c2ccccc2N1 | 6 | -1 | 0 | -7
Cc1ccc2sc(-c3ccc(N)cc3)nc2c1 | 87* | -8 | 0 | 7
CC1CC(C)CN(C(=O)CSC2=Nc3ccccc3C3=NC(C(C)C)C(=O)N23)C1 (configuration not stated) | -10 | 1 | 0 | -12
COc1ccc(NC(=O)CN(c2cc(Cl)cc(Cl)c2)S(C)(=O)=O)cc1 | 5 | -1 | 0 | 3
CCN(CC(=O)O)S(=O)(=O)c1cc(Cl)ccc1Cl | 2 | 0 | 0 | 14
CC1CCCCC1NC(=O)c1cccnc1SCC(=O)NCCc1ccccc1 (configuration not stated) | -6 | -1 | 0 | 2
COc1ccc(-n2nc(C(=O)NCC(=O)N3CCC(Cc4ccccc4)CC3)c3ccccc3c2=O)cc1 | 33* | 2 | 0 | 11
COc1ccc(/C=C2\NC(=O)NC2=S)cc1Cl | 1 | 0 | 0 | -19
Cc1cc(C)c(S(=O)(=O)Nc2ccc3c(c2)N(C(=O)C(C)C)CCC3)cc1C | 46* | 1 | 0 | -8
Nc1nc2ccc(Oc3ccc4nc(N)sc4c3)cc2s1 | 33* | 1 | 0 | 16
COc1cc(Nc2nc(NCc3nc4ccccc4[nH]3)c3ncn(Cc4ccc(C(F)(F)F)cc4)c3n2)cc(OC)c1OC | 43* | -1 | 0 | 4
O=C(NCc1nc(-c2ccc(Cl)cc2)no1)c1cccs1 | 5 | 1 | 0 | 8
Cc1nc(-c2ccc(NC(=O)c3ccccc3)cc2)cs1 | 51* | -10 | 0 | -7
NS(=O)(=O)c1ccc(NC(=O)c2cc(-c3ccncc3)nc3ccccc23)cc1 | 10 | 1 | 0 | 19
COc1ccc(CN2CCN(c3ccccn3)CC2)cc1O | 4 | -1 | 0 | 49
O=C(COc1ccc2c(c1)CCC2)Nc1nccs1 | 74* | -3 | 0 | 5
COc1ccc(Cl)cc1NC1=C(Cl)C(=O)N(c2ccc(C)cc2)C1=O | 45* | 1 | 0 | -5
Cc1cccc(-n2ncc3c(N4CCCC4)ncnc32)c1 | 52* | 0 | 0 | 0
CCOc1cc(CNC)cc(Br)c1OCC | 4 | -1 | 0 | -2

Bioassay records: PubChem BioAssay, The Scripps Research Institute Molecular Screening Center
